Measured values from PubChem BioAssay (NCATS).
Inconclusive results are not listed. Where a call stands in place of a potency, no number is given. Values without a mark were called inactive. Active and inactive are the calls of the source. Unless noted, calls follow the shape of the full dose curve.

Experiments:
[1] = qHTS for Inhibitors of the Functional Ribonucleoprotein Complex (vRNP) of Lassa (LASV) Arenavirus: LASV Primary Screen - GLuc reporter signal (AID 1347082; calls by dose curve; tested in HEK293 reporter line; also: nearly all actives have a fitted effect of over 60% in size)
[2] = qHTS for Inhibitors of the Functional Ribonucleoprotein Complex (vRNP) of Lassa (LASV) Arenavirus: Viability assay - alamar blue signal for LASV Primary Screen (AID 1347083; calls by dose curve; tested in HEK293 reporter line; also: nearly all actives have a fitted effect of over 80% in size)
[3] = qHTS for Inhibitors of the Functional Ribonucleoprotein Complex (vRNP) of Lymphocytic Choriomeningitis Arenaviruses (LCMV): Viability assay - alamar blue signal for LCMV Primary Screen (AID 1347085; calls by dose curve; tested in HEK293 reporter line; also: nearly all actives have a fitted effect of over 80% in size)
[4] = target: Nucleoprotein (Lymphocytic choriomeningitis virus (strain Armstrong)) (UniProt P09992); test: qHTS for Inhibitors of the Functional Ribonucleoprotein Complex (vRNP) of Lymphocytic Choriomeningitis Arenaviruses (LCMV): LCMV Primary Screen - GLuc reporter signal (AID 1347086); also: nearly all actives have a fitted effect of over 70% in size
Nucleoprotein (Lymphocytic choriomeningitis virus (strain Armstrong)), sequence (P09992 whole entry, looked up): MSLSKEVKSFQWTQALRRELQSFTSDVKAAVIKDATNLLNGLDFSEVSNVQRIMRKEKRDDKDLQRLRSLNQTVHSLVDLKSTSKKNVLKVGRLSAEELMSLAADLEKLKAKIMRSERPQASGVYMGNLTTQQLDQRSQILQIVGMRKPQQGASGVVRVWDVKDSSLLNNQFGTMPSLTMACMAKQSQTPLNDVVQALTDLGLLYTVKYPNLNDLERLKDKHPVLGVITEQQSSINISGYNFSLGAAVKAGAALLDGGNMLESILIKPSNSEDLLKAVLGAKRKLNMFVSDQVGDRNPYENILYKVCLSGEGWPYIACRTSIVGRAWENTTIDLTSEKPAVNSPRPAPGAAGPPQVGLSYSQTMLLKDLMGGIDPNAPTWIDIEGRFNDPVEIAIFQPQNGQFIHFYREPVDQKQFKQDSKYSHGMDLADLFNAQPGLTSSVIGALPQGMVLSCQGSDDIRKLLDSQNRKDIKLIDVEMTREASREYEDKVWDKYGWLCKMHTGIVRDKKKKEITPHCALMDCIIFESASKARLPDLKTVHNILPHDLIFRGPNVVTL
Potency is read from the fitted curve at half-maximal effect.

| Structure (SMILES) | Potency [1] | Potency [2] | Potency [3] | Potency [4] |
| --- | --- | --- | --- | --- |
| CCNC(=O)Nc1ccc(-c2nc3c(c(N4CCOC[C@H]4C)n2)CCN(C2COC2)C3)cc1 | 1930 nM (active) | 1370 nM (active) | 3060 nM (active) | 1530 nM (active) |
| Oc1cc(O)cc(-c2cc3ccc(O)cc3o2)c1 | inactive | inactive | inactive | inactive |
| O=C1/C(=C\c2ccc(O)c(O)c2)Oc2c1ccc(O[C@@H]1O[C@H](CO)[C@@H](O)[C@H](O)[C@H]1O)c2O | inactive | inactive | inactive | inactive |
| CC1(C)[C@H](O[C@H]2O[C@H](C(=O)O)[C@@H](O)[C@H](O)[C@H]2O[C@@H]2O[C@H](C(=O)O)[C@@H](O)[C@H](O)[C@H]2O)CC[C@@]2(C)[C@H]1CC[C@]1(C)[C@H]2C(=O)C=C2[C@H]3C[C@@](C)(C(=O)O)CC[C@]3(C)CC[C@]21C | inactive | inactive | inactive | inactive |
| COc1cc2c(O)c3c(c(-c4ccc5c(c4)OCO5)c2cc1OC)C(=O)OC3 | inactive | inactive | inactive | inactive |
| Cc1cc(-c2nnc3n2CCCCC3)c(C)n1-c1ccccc1 | inactive | inactive | inactive | inactive |
| COc1ccc(-c2coc3cc(O)cc(O)c3c2=O)cc1OC | inactive | inactive | inactive | inactive |
| Cc1c(O)c(C)c2c(c1O)C(=O)C[C@@H](c1ccccc1)O2 | inactive | inactive | inactive | inactive |
| CC1(C)CCC[C@@](C)([C@H]2CC[C@]3(C)[C@@H]2[C@H](O)C[C@@H]2[C@@]4(C)CC[C@H](O)C(C)(C)[C@@H]4CC[C@]23C)O1 | inactive | inactive | inactive | inactive |
| Cc1ccc([N+](=O)[O-])cc1S(=O)(=O)N(C)N=Cc1cnc2ccc(Br)cn12 | 21.7 nM (active) | 24.3 nM (active) | 61.1 nM (active) | 217 nM (active) |
| CC1(C)O[C@H]2C[C@@H]3[C@H]4CCC5=CC(=O)C=C[C@]5(C)[C@@]4(F)[C@@H](O)C[C@]3(C)[C@]2(C(=O)CO)O1 | inactive | inactive | inactive | inactive |
| CC(C)CCOC(=O)c1ccccc1 | inactive | inactive | inactive | inactive |
| CC(=O)OC1[C@H](Oc2c(O)c(C)c3c4c2[C@@H](C)CC[C@@H]4[C@@H](C)C[C@@H]3C=C(C)C)OC[C@@H](O)[C@@H]1O (stereo not given in full) | inactive | inactive | inactive | inactive |
| C=C1[C@H](n2cnc3c(=O)[nH]c(N)nc32)C[C@H](O)[C@H]1CO | inactive | inactive | inactive | inactive |
| COC1=CC(=O)CC(C)C12Oc1cc(OC)cc(OC)c1C2=O (stereo not given) | inactive | inactive | inactive | inactive |
| COC(=O)[C@@H]1CC2=CC(=O)CC[C@]2(C)[C@@]23O[C@@H]2C[C@@]2(C)[C@H](CC[C@@]24CCC(=O)O4)[C@@H]13 | inactive | inactive | inactive | inactive |
| CC1(C)Oc2ccc3ccc(=O)oc3c2[C@@H](O)[C@H]1O | inactive | inactive | inactive | inactive |
| CCCC(=O)OC/C=C(\C)CCC=C(C)C | inactive | inactive | inactive | inactive |
| C[C@@H]1CC[C@]2(C(=O)O[C@@H]3O[C@H](CO)[C@@H](O)[C@H](O)[C@H]3O)CC[C@]3(C)C(=CCC4[C@@]5(C)CC[C@H](O[C@@H]6OC[C@H](O)[C@H](O[C@@H]7O[C@H](CO)[C@@H](O)[C@H](O)[C@H]7O)[C@H]6O)C(C)(C)C5CC[C@]43C)C2[C@]1(C)O (stereo not given in full) | inactive | inactive | inactive | inactive |
| COc1ccc(-c2coc3cc(OC)ccc3c2=O)cc1 | inactive | inactive | inactive | inactive |

| Structure (SMILES) | Potency [1] | Potency [2] | Potency [3] | Potency [4] |
| --- | --- | --- | --- | --- |
| COc1cc2ccc(=O)oc2c(O)c1O | inactive | inactive | inactive | inactive |
| O=C1C=C(c2ccccc2)CO1 | inactive | inactive | inactive | inactive |
| CC(C)=CC(=O)O | inactive | inactive | inactive | inactive |
| CC12CCC(C1)C(C)(C)C2=O (stereo not given) | inactive | inactive | inactive | inactive |
| CC1=CC[C@H](CC=O)C1(C)C | inactive | inactive | inactive | inactive |
| CCCCC[C@H](O)C=C[C@H]1[C@H](O)CC(=O)[C@H]1CCCCCCC(=O)O | inactive | inactive | inactive | inactive |
| C/C(=C\COc1ccc2ccc(=O)oc2c1)CC[C@@H](O)C(C)(C)O | inactive | inactive | inactive | inactive |
| CC1(C)C[C@H]2C3=CCC4[C@@]5(C)CC[C@H](O)C(C)(C)C5CC[C@@]4(C)[C@]3(C)[C@@H](O)[C@@H](O)[C@@]2(CO)[C@@H](O)[C@@H]1O (stereo not given in full) | inactive | inactive | inactive | inactive |
| CCCCC(C=O)NC(=O)C(CC(C)C)NC(=O)OCc1ccccc1 (stereo not given) | inactive | inactive | inactive | inactive |
| Cc1ccc2ccccc2n1 | inactive | inactive | inactive | inactive |
| O=C1Nc2ccc(Cl)cc2C(C#CC2CC2)(C(F)(F)F)O1 (stereo not given) | inactive | inactive | inactive | inactive |
| CCCCCCCC1CCC(=O)O1 (stereo not given) | inactive | inactive | inactive | inactive |
| COC(=O)c1cc2c([nH]c3ccccc32)c(C)n1 | inactive | inactive | inactive | inactive |
| C=Cc1cc(OC)c2c(c1)c(=O)oc1c2cc(OC)c2c(O)ccc(C3OC(C)C(O)C(C)(O)C3O)c21 (stereo not given) | inactive | inactive | inactive | inactive |
| O=C1NC(=S)NC1=Cc1ccc(O)cc1 | inactive | inactive | inactive | inactive |
| CN1CC[C@@]2([C@@]34CCN(C)C3Nc3ccccc34)c3ccccc3NC12 (stereo not given in full) | inactive | inactive | inactive | inactive |
| C=C[C@@]1(C)CCC(/C(C)=C/C=C/C(C)(C)O)C[C@@H]1C(=C)C (stereo not given in full) | inactive | inactive | inactive | inactive |
| N#CC(=C(O)c1ccc(Cl)cc1Cl)c1nc2cc(Cl)ccc2c(=O)[nH]1 | inactive | inactive | inactive | inactive |
| C/C=C/c1ccc2oc(-c3ccc(O)cc3)c(C)c2c1 | inactive | inactive | inactive | inactive |
| CN[C@H]1[C@@H](O)[C@@H]2O[C@@H]3O[C@H](C)CC(=O)[C@]3(O)O[C@@H]2[C@@H](NC)[C@H]1O | 5440 nM (active) | 7690 nM (active) | 2430 nM (active) | 1720 nM (active) |

| Structure (SMILES) | Potency [1] | Potency [2] | Potency [3] | Potency [4] |
| --- | --- | --- | --- | --- |
| O=C(O)c1ccccc1 | inactive | inactive | inactive | inactive |
| COCCOCCOCCOCCOC | inactive | inactive | inactive | inactive |
| CO[C@H]1C=CCCC=CC(=O)O[C@H]([C@H](C)C(=O)CCCC2CC(=O)NC(=O)C2)C(C)=C[C@@H](C)[C@@H]1O | inactive | inactive | inactive | inactive |
| C[C@H]1CCC2[C@](C)(CO)[C@@H](O)CC[C@]2(C)[C@@]12CCC(CO)(CCO)O2 (stereo not given in full) | inactive | inactive | inactive | inactive |
| CCCCC/C=C/CC(=O)OC | inactive | inactive | inactive | inactive |
| CC1(C)CCC[C@]2(C)[C@H]3CC(=O)O[C@]3(C)CC[C@@H]12 | inactive | inactive | inactive | inactive |
| C[C@@H]1O[C@@H](O[C@H]2[C@H](O)[C@@H](O)[C@H](Oc3c(-c4ccc(O)c(O)c4)oc4cc(O)cc(O)c4c3=O)O[C@@H]2CO)[C@H](O)[C@H](O)[C@H]1O | inactive | inactive | inactive | inactive |
| CC(=O)O[C@@]1(C)C[C@@H](O)[C@]2(O)C=CO[C@@H](O[C@@H]3O[C@H](CO)[C@@H](O)[C@H](O)[C@H]3O)[C@@H]21 | inactive | inactive | inactive | inactive |
| CC(=O)C1CCC2(O)C3CCC4=CC(=O)CCC4(C)C3CCC12C (stereo not given) | inactive | inactive | inactive | inactive |
| CC1(C)Oc2ccc3ccc(=O)oc3c2C[C@H]1O[C@@H]1O[C@H](CO)[C@@H](O)[C@H](O)[C@H]1O | inactive | inactive | inactive | inactive |
| COc1cc(C2C(c3ccccc3)C(c3cc(OC)cc(=O)o3)C2c2ccccc2)oc(=O)c1 (stereo not given) | inactive | inactive | inactive | inactive |
| OC(CC(O)c1ccccc1)c1ccccc1 (stereo not given) | inactive | inactive | inactive | inactive |
| C=C[C@@H]1CN2CC[C@@H]1C[C@H]2[C@H](O)c1ccnc2ccc(OC)cc12 | inactive | inactive | inactive | inactive |
| CC(C)CCO | inactive | inactive | inactive | inactive |
| OC(c1cc(C(F)(F)F)nc2c(C(F)(F)F)cccc12)C1CCCCN1 (stereo not given) | inactive | inactive | inactive | inactive |
| C=CCNC1=C2C[C@@H](C)C[C@H](OC)[C@@H](O)[C@@H](C)C=C(C)[C@H](OC(N)=O)[C@@H](OC)C=CC=C(C)C(=O)NC(=CC1=O)C2=O | 8630 nM (active) | 6850 nM (active) | 15300 nM (active) | 4320 nM (active) |
| COc1ccc(C[C@@H]2c3cc(O)c(OC)cc3CCN2C)cc1O | inactive | inactive | inactive | inactive |
| COc1cc(OC)c2c(c1)C(=O)OC2 | inactive | inactive | inactive | inactive |
| CC[C@H](C)/C=C(C)/C=C/C(=O)Cc1cc(O)c(C)c(O)c1C=O | inactive | inactive | inactive | inactive |
| CC(=O)O[C@H]1C[C@@H]2CC[C@@]1(C)C2(C)C | inactive | inactive | inactive | inactive |
